According to PubChem BioAssay (EPA / NIEHS):
Calls of active or inactive are those of the source. The calls were made as follows: active = hit-call score of the fitted dose curve at least 0.9, where 1 is the maximum; inactive = score below 0.9.

Assays:
[1] = CEETOX_H295R_11DCORT: CeeTox H295R High-throughput Steroidogenesis Assay for 11-Deoxycortisol (11DCORT) (AID 2283432); conditions: actives raise or lower the signal;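 as to AC50: 11-deoxycortisol secreted into the medium measured by LC-MS/MS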
Outline: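 H295R cells; 10 uM forskolin prestim 48 h; compound in 0.1% DMSO 48 h; media extracted with MTBE; 11-deoxycortisol by LC-MS/MS, 7-point standard curve; gain/loss vs DMSO baseline; viability by MTT in same wells.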

[2] = CEETOX_H295R_OHPREG: CeeTox H295R High-throughput Steroidogenesis Assay for OH-Pregnenolone (OHPREG) (AID 2283434); conditions: actives raise or lower the signal
Outline: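 Hormone levels in spent medium were measured by tandem mass spectrometry following liquid-liquid extraction. Cells (H295R) had been forskolin-stimulated (10 uM, 48 h) before a 48 h chemical exposure at 0.1% DMSO, with activity fitted in both directions against DMSO.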

[3] = CEETOX_H295R_OHPROG: CeeTox H295R High-throughput Steroidogenesis Assay for OH-Progesterone (OHPROG) (AID 2283435); conditions: actives raise or lower the signal;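 as to AC50: 17alpha-hydroxyprogesterone secreted into medium measured by HPLC-MS/MS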
Outline: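 Secreted 17alpha-hydroxyprogesterone is read by tandem MS from media of forskolin-primed H295R cells dosed with chemical for 48 h. Activity is fitted in both directions against DMSO baseline; cytotoxic concentrations are re-tested diluted.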

[4] = CEETOX_H295R_CORTIC: CeeTox H295R High-throughput Steroidogenesis Assay for Corticosterone (CORTIC) (AID 2283437); conditions: actives raise or lower the signal;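 also: corticosterone secreted into medium quantified by mass spectrometry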
Outline: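 Corticosterone secreted into medium is measured by reverse-phase HPLC with tandem MS following liquid-liquid extraction. Cells are forskolin-stimulated (10 uM, 48 h) before 48 h test exposure; activity fitted in both directions against DMSO.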

[5] = CEETOX_H295R_PROG: CeeTox H295R High-throughput Steroidogenesis Assay for Progesterone (PROG) (AID 2283442); conditions: actives raise or lower the signal;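 as to AC50: human H295R adrenal cells primed with 10 µM forskolin before dosing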
Outline: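 H295R human adrenal cells were prestimulated with 10 uM forskolin for 48 h, then exposed to test chemical (0.1% DMSO final) for 48 h. Medium progesterone was MTBE-extracted and quantified by HPLC-MS/MS, with bidirectional fitting against DMSO.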

[6] = read-out: Cyclin D2 (CCND2), CCND2 (gene 894); experiment: LTEA_HepaRG_CCND2: Life Technologies and Expression Analysis (LTEA) Assay for Cyclin D2 (CCND2) using HepaRG (AID 2283449); conditions: mRNA level, 48 h; actives raise or lower the signal
Outline: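 Read-out is CCND2 mRNA level measured by qRT-PCR in human HepaRG liver cells and normalised to three housekeeping genes. Chemicals were applied for 48 h at up to 100 uM, with gain or loss fitted relative to 0.5% DMSO.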

[7] = read-out: Cyclin D1 (CCND1), CCND1 (gene 595); experiment: LTEA_HepaRG_CCND1: Life Technologies and Expression Analysis (LTEA) Assay for Cyclin D1 (CCND1) using HepaRG (AID 2283451); conditions: mRNA level, 48 h; actives raise or lower the signal;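 as to AC50: TaqMan qRT-PCR transcript level normalised to ACTB GAPDH and POLR2A housekeeping genes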
Outline: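 Differentiated human HepaRG cells in serum-free induction medium were exposed 48 h to eight half-log concentrations up to 100 uM in 0.5% DMSO; mRNA quantified by TaqMan qRT-PCR, normalized to ACTB, GAPDH, POLR2A, fitted bidirectionally versus DMSO.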

[8] = read-out: catalase (CAT), CAT (gene 847); experiment: LTEA_HepaRG_CAT: Life Technologies and Expression Analysis (LTEA) Assay for catalase (CAT) using HepaRG (AID 2283452); conditions: mRNA level, 48 h; actives raise or lower the signal;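 as to AC50: TaqMan qRT-PCR signal normalized to ACTB GAPDH and POLR2A housekeeping genes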
Outline: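 Expression of CAT was quantified by TaqMan qRT-PCR with ACTB/GAPDH/POLR2A normalization after 48 h chemical exposure of HepaRG. Eight-point half-log series, top 100 uM, in 0.5% DMSO; gain or loss fitted against vehicle.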

[9] = read-out: flavin-containing dimethylaniline monooxygenases 3 (FMO3), FMO3 (gene 2328); experiment: LTEA_HepaRG_FMO3: Life Technologies and Expression Analysis (LTEA) Assay for flavin-containing dimethylaniline monooxygenases 3 (FMO3) using HepaRG (AID 2283453); conditions: mRNA level, 48 h; actives raise or lower the signal;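 as to AC50: FMO3 transcript by TaqMan qRT-PCR normalized to ACTB GAPDH and POLR2A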
Outline: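 HepaRG, 48 h exposure, 8-pt half-log series from 100 uM, 0.5% DMSO vehicle, duplicates; FMO3 transcript by Fluidigm TaqMan qRT-PCR, housekeeping-normalized; gain/loss fit vs DMSO.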

[10] = read-out: Cytochrome P450 (CYP1A1), CYP1A1 (gene 1543); experiment: LTEA_HepaRG_CYP1A1: Life Technologies and Expression Analysis (LTEA) Assay for Cytochrome P450 (CYP1A1) using HepaRG (AID 2283454); conditions: mRNA level, 48 h; actives raise or lower the signal
Outline: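 Differentiated HepaRG cells in serum-free induction medium were exposed in duplicate for 48 h to eight half-log concentrations up to 100 uM in 0.5% DMSO. CYP1A1 mRNA was quantified by TaqMan qRT-PCR, normalized to ACTB, GAPDH and POLR2A.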

[11] = read-out: CFLAR gene, CFLAR (gene 8837); experiment: LTEA_HepaRG_CFLAR: Life Technologies and Expression Analysis (LTEA) Assay for CFLAR gene using HepaRG (AID 2283455); conditions: mRNA level, 48 h; actives raise or lower the signal
Outline: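 HepaRG, 48 h exposure, 8-pt conc-response (100 uM top, half-log), 0.5% DMSO vehicle, duplicates. CFLAR expression by qRT-PCR; ACTB/GAPDH/POLR2A normalization; gain or loss fit vs DMSO baseline.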

[12] = read-out: Forkhead box O1 (FOXO1), FOXO1 (gene 2308); experiment: LTEA_HepaRG_FOXO1: Life Technologies and Expression Analysis (LTEA) Assay for Forkhead box O1 (FOXO1) using HepaRG (AID 2283456); conditions: mRNA level, 48 h; actives raise or lower the signal
Outline: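 Readout is FOXO1 transcript level by multiplexed qRT-PCR against three housekeeping genes, curve-fitted in both directions relative to 0.5% DMSO vehicle. Human HepaRG cultures received chemicals for 48 h, up to 100 uM in half-log steps.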

[13] = CEETOX_H295R_CORTISOL: CeeTox H295R High-throughput Steroidogenesis Assay for Cortisol (AID 2283438); conditions: actives raise or lower the signal;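 also: cortisol secreted into medium quantified by LC-MS/MS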
Outline: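 Human adrenocortical H295R cells (passage ≤10) received test chemicals for 48 h after forskolin priming. Secreted cortisol was measured by LC-MS/MS.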

[14] = CEETOX_H295R_ESTRADIOL: CeeTox H295R High-throughput Steroidogenesis Assay for Estradiol (AID 2283440); conditions: actives raise or lower the signal;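 also: estradiol secreted into medium quantified by LC-MS/MS after dansyl derivatisation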
Outline: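 H295R adrenocortical cells were prestimulated with 10 uM forskolin for 48 h, then exposed to test chemical in 0.1% DMSO for 48 h. Medium estradiol was extracted with MTBE, dansyl-derivatized and quantified by HPLC-MS/MS; bidirectional fit versus DMSO.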

[15] = CEETOX_H295R_ESTRONE: CeeTox H295R High-throughput Steroidogenesis Assay for Estrone (AID 2283441); conditions: actives raise or lower the signal;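 also: estrone secreted into medium measured by LC-MS/MS after dansyl derivatization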
Outline: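 H295R cells; 48 h forskolin (10 uM) prestimulation; 48 h compound exposure, 0.1% DMSO final. Medium estrone: MTBE extraction, dansyl derivatization, HPLC-MS/MS. Bidirectional fit vs DMSO.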

[16] = read-out: Tumor necrosis factor receptor superfamily member 6 (Homo sapiens) (UniProt P25445); experiment: LTEA_HepaRG_FAS: Life Technologies and Expression Analysis (LTEA) Assay for Fas cell surface death receptor (FAS) using HepaRG (AID 2283447); conditions: mRNA level, 48 h; actives raise or lower the signal
Outline: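 FAS transcript level was measured by TaqMan qRT-PCR against three housekeeping genes after 48 h chemical exposure. Cells were HepaRG, 0.5% DMSO vehicle, with a top concentration of 100 uM and half-log dilutions over eight points, in duplicate.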

[17] = read-out: Cyclin Dependent Kinase Inhibitor 1A (CDKN1A), CDKN1A (gene 1026); experiment: LTEA_HepaRG_CDKN1A: Life Technologies and Expression Analysis (LTEA) Assay for Cyclin Dependent Kinase Inhibitor 1A (CDKN1A) using HepaRG (AID 2283450); conditions: mRNA level, 48 h; actives raise or lower the signal
Outline: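 Differentiated human HepaRG cells, pre-cultured 48 h, were exposed in duplicate for 48 h in serum-free induction medium to eight half-log concentrations up to 100 uM (0.5% DMSO). CDKN1A mRNA was measured by qRT-PCR, normalized to ACTB/GAPDH/POLR2A, bidirectionally fitted versus DMSO.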

[18] = CEETOX_H295R_ANDR: CeeTox H295R High-throughput Steroidogenesis Assay for Androstenedione (ANDR) (AID 2283436); conditions: actives raise or lower the signal
Outline: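 Read-out is androstenedione secreted into medium, measured by tandem mass spectrometry after liquid-liquid extraction. Cells were H295R, dosed for 48 h per modified OECD 456; activity fitted in both directions relative to DMSO.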

[19] = CEETOX_H295R_TESTO: CeeTox H295R High-throughput Steroidogenesis Assay for Testosterone (TESTO) (AID 2283457); conditions: actives raise or lower the signal;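 also: cells exposed to chemicals for 48 h before medium collection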
Outline: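 H295R human adrenal cells in DMEM/F12 with ITS+ and Nu-Serum, exposed to chemicals for 48 h. Testosterone in medium measured by MTBE extraction, reverse-phase HPLC-MS/MS; bidirectional fit versus DMSO baseline. MTT viability checked in same wells.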

Measured: AC50

NC(=O)N(O)[C@@H]1C=C[C@H](Oc2cccc(Oc3ccc(F)cc3)c2)C1
inactive: [1] | [2] | [3] | [4] | [5] | [6]
active: [7] 84.1 µM | [8] 50 µM | [9] 42.7 µM | [10] 27.3 µM | [11] 67.3 µM | [12] 82.1 µM

CCCCCCCCC(=O)O
not listed: [17] | [18] | [19]
inactive: all other assays above

CCc1ccc(CCOc2ccc(CC3SC(=O)NC3=O)cc2)nc1 (centres undefined)
inactive: [1] | [2] | [3] | [4] | [16] | [6] | [11] | [12]
active: [5] 32.2 µM | [7] 50 µM | [8] 83.4 µM | [9] 78.7 µM | [10] 50 µM

Oc1cccc(O)c1
not listed: [6] | [16] | [18] | [19]
inactive: all other assays above

O=c1c(-c2ccc(O)cc2)coc2cc(O)ccc12
active: [1] 9.01 µM | [2] 4.47 µM | [3] 26.5 µM | [18] 15.2 µM | [4] 1.22 µM | [13] 8.88 µM | [5] 4.62 µM | [19] 16.4 µM
not listed: [17]
inactive: all other assays above
